Laboratory results published in PubChem BioAssay (EPA / NIEHS).
“And” between values parts separate entries of the source, which are not always exact repeats. Equal entries are not always repeated. Records with an inconclusive call do not appear. The source made the active and inactive calls. Rule for the calls, unless noted: active = hit-call score of the fitted dose curve at least 0.9, where 1 is the maximum; inactive = score below 0.9.

Key:
[1] = read-out: Vascular cell adhesion molecule 1 (VCAM1), VCAM1 (gene 7412); test: BSK_MyoF_VCAM1: BioMAP Diversity Plus: MyoF Assay for Vascular cell adhesion molecule 1 (VCAM1) Biomarker Activity (AID 2284231); conditions: primary human lung fibroblasts
How it was run: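 Primary human lung fibroblasts were dosed with test chemical for 24 h, then cell-surface VCAM-1 was measured by ELISA. Activity was fitted in the positive direction against DMSO as negative control and baseline.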

[2] = read-out: Collagen I, COL1A1 (gene 1277); test: BSK_MyoF_CollagenI: BioMAP Diversity Plus: MyoF Assay for Collagen I Biomarker Activity (AID 2284238); conditions: primary human lung fibroblasts
How it was run: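 Human lung fibroblasts were exposed to test chemical for 24 h, then Collagen I was quantified by ELISA. Activity was fitted in the increasing direction against DMSO as the negative control and baseline.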

[3] = read-out: Collagen III, COL3A1 (gene 1281); test: BSK_MyoF_CollagenIII: BioMAP Diversity Plus: MyoF Assay for Collagen III Biomarker Activity (AID 2284239); conditions: primary human lung fibroblasts
How it was run: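 Human lung fibroblasts were dosed with chemicals and, 24 hours later, collagen III was measured by ELISA. Activity was fitted in the positive direction against the DMSO negative-control baseline.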

[4] = CCTE_Mundy_HCI_hNP1_Casp3_7: CCTE's Caspase-Glo 3/7 Assay in human neuroprogenitor cells for Apoptosis, Mundy Lab (AID 2284240)
How it was run: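 Luminescent caspase-3/7 readout, 26.5 h post-dose, in human neural progenitor cells from WA09 embryonic stem cells. Cells grew 40–44 h at 37 °C, 5% CO2 before chemical addition. Activity analysed as signal increase over DMSO baseline.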

[5] = TAMU_HCS_1.5hr_SingleDonor1434_Cytotoxicity: Cytotoxicity Assessment using High-content Screening (HCS) Fluorescent Imaging for the Texas A&M University (TAMU) 1.5-hr Human Induced Pluripotent Stem Cell (iPSC)-derived Cardiotoxicity Assay (AID 2284234; active = hit-call score of the fitted dose curve at least 0.9, where 1 is the maximum)
How it was run: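 Nuclear counts from Hoechst 33342 imaging define cytotoxicity here, with EC10 (10% cell-count loss relative to DMSO) as point of departure. iPSC cardiomyocytes received 0.2-100 uM test chemical in 0.5% DMSO for 1.5 h at 37 C.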

[6] = TAMU_PeakParms_SingleDonor1434_QT: Texas A&M University (TAMU) 1.5-hr Human Induced Pluripotent Stem Cell (iPSC)-derived Cardiomyocytes Calcium (Ca+2) Flux Assay for Cardiotoxicity: QT (decay-rise ratio) (AID 2284235; active = hit-call score of the fitted dose curve at least 0.9, where 1 is the maximum)
How it was run: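 Decay/rise ratio of calcium-flux fluorescence scored after 90 min exposure (37C) of donor 1434 iPSC cardiomyocytes to 0.2–100 uM (0.5% DMSO). Beat-cessation and severe-notch points removed; POD is EC05, a 5% rise over DMSO.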

[7] = CCTE_Mundy_HCI_Cortical_NOG_NeuronCount: CCTE's Neurite Outgrowth Assay in rat cortical cells for Neuron Count, Mundy Lab (AID 2284236; active = hit-call score of the fitted dose curve at least 0.9, where 1 is the maximum;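 note: neurons counted by imaging betaIII-tubulin and Hoechst stained cortical cells; cells exposed to compound for about 48 hours before fixation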)
How it was run: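 Read-out: neuron number by high-content imaging of betaIII-tubulin (Alexa Fluor-488) and Hoechst-labelled rat primary cortical cells.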

[8] = CCTE_Mundy_HCI_Cortical_Synap_Neur_Matur_NeuronCount: CCTE's Synaptogenesis and Neurite Maturation Assay in rat cortical cells for Neuron Count, Mundy Lab (AID 2284242; active = hit-call score of the fitted dose curve at least 0.9, where 1 is the maximum)
How it was run: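 Measured at DIV 12: fluorescently labelled neurons (Hoechst nuclei, MAP2) in rat primary cortical cultures, counted by high-content imaging. AraC suppressed glia from DIV 5; DMSO served as negative control.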

CCO[Si](CCC(F)(F)C(F)(F)C(F)(F)C(F)(F)C(F)(F)C(F)(F)F)(OCC)OCC
outcome [1]: inactive
outcome [2]: inactive
outcome [3]: inactive

O=C(O)C(F)(F)C(F)(F)OC(F)(F)F
outcome [1]: inactive
outcome [2]: inactive
outcome [3]: inactive
outcome [4]: inactive

O=C(Cl)C(F)(F)C(F)(F)C(F)(F)C(F)(F)C(F)(F)C(F)(F)C(F)(F)C(F)(F)F
AC50 [1]: 27.2 µM (active) and 45.4 µM (active) and 44.1 µM (active)
AC50 [2]: 41.3 µM (active) and 41.8 µM (active) and 44.2 µM (active)
AC50 [3]: 22.5 µM (active) and 23.5 µM (active) and 24.7 µM (active)

O=C(O)C(F)(F)C(F)(F)C(F)(F)C(F)(F)C(F)(F)C(F)(F)C(F)(F)C(F)(F)C(F)(F)C(F)(F)C(F)(F)C(F)(F)C(F)(F)F
outcome [1]: inactive
outcome [2]: inactive
outcome [3]: inactive

OC[C@@H](O)[C@@H](O)[C@H](O)[C@@H](O)CO
outcome [5]: inactive
outcome [6]: inactive
outcome [7]: inactive
outcome [4]: inactive
outcome [8]: inactive

FC(F)(Br)C(F)(F)C(F)(F)C(F)(F)C(F)(F)C(F)(F)Br
outcome [1]: inactive
outcome [2]: inactive
outcome [3]: inactive

CO[Si](OC)(c1ccccc1)c1ccccc1
AC50 [1]: 32.8 µM (active)
AC50 [2]: 31.6 µM (active)
AC50 [3]: 31.6 µM (active)

CCc1ccc(C(c2ccc(CC)cc2)C(Cl)Cl)cc1
AC50 [1]: 14.1 µM (active)
AC50 [2]: 9.01 µM (active)
AC50 [3]: 8.17 µM (active)

OCCCC(F)(F)C(F)(F)C(F)(F)C(F)(F)C(F)(F)C(F)(F)C(F)(F)F
AC50 [1]: 51.2 µM (active) and 50.4 µM (active)
AC50 [2]: 49.1 µM (active) and 52.3 µM (active)
AC50 [3]: 46.9 µM (active) and 52.2 µM (active)
outcome [4]: inactive

FC(F)(F)C(F)(F)C(F)(F)C(F)(F)C(F)(F)C(F)(F)CC1CO1 (stereo unspecified)
outcome [1]: inactive
outcome [2]: inactive
outcome [3]: inactive
outcome [4]: inactive

CC(C)(C)C(=O)CC(=O)C(F)(F)C(F)(F)C(F)(F)F
outcome [1]: inactive
outcome [2]: inactive
outcome [3]: inactive
outcome [4]: inactive

O=C(O)C(F)(F)C(F)(F)F
outcome [1]: inactive
outcome [2]: inactive
outcome [3]: inactive

CC(=O)Nc1ccc(N=Nc2cc(C)ccc2O)cc1
AC50 [1]: 20 µM (active)
outcome [2]: inactive
outcome [3]: inactive

C=CC/C=C/C/C=C/C/C=C/C
outcome [1]: inactive
outcome [2]: inactive
outcome [3]: inactive

FC(F)(F)C(F)(F)C(F)(F)N(C(F)(F)C(F)(F)C(F)(F)F)C(F)(F)C(F)(F)C(F)(F)F
outcome [1]: inactive
outcome [2]: inactive
outcome [3]: inactive

C=CC(=O)OCC(F)(F)C(F)(F)C(F)(F)C(F)(F)COC(=O)C=C
AC50 [1]: 9.29 µM (active) and 10.5 µM (active)
AC50 [2]: 14.4 µM (active) and 16.6 µM (active)
AC50 [3]: 12.1 µM (active) and 14.6 µM (active)
outcome [4]: inactive

O=S(=O)(O)C(F)(F)C(F)(F)C(F)(F)C(F)(F)C(F)(F)C(F)(F)C(F)(F)F
outcome [1]: inactive
outcome [2]: inactive
outcome [3]: inactive

OCC(F)(F)C(F)(F)C(F)(F)C(F)F
outcome [1]: inactive
outcome [2]: inactive
outcome [3]: inactive
outcome [4]: inactive

FC(F)(F)C(F)(F)C(F)(F)C(F)(F)CCI
outcome [1]: inactive
outcome [2]: inactive
outcome [3]: inactive
outcome [4]: inactive

FC(F)(F)C(F)(F)C(F)(F)C(F)(F)C(F)(F)C(F)(F)C(F)(F)C(F)(F)F
outcome [1]: inactive
outcome [2]: inactive
outcome [3]: inactive
outcome [4]: inactive

CS(C)(=O)=O
outcome [1]: inactive
outcome [2]: inactive
outcome [3]: inactive

CCc1c(Br)c(Br)c(Br)c(Br)c1Br
AC50 [1]: 20 µM (active)
outcome [2]: inactive
outcome [3]: inactive

N=C(N)C(F)(F)C(F)(F)C(F)(F)C(F)(F)C(F)(F)C(F)(F)C(F)(F)F
outcome [1]: inactive
outcome [2]: inactive
outcome [3]: inactive
outcome [4]: inactive

O=C(O)C(F)(F)C(F)(F)C(F)(F)C(F)(F)F
outcome [1]: inactive
outcome [2]: inactive
outcome [3]: inactive

FC(F)(I)C(F)(F)C(F)(F)C(F)(F)I
AC50 [1]: 52.7 µM (active) and 45.4 µM (active) and 45.5 µM (active)
AC50 [2]: 51.6 µM (active) and 46.4 µM (active) and 54.1 µM (active)
AC50 [3]: 53.1 µM (active) and 54.9 µM (active) and 54.2 µM (active)

O=C(CC(=O)C(F)(F)C(F)(F)F)C(F)(F)F
outcome [1]: inactive
outcome [2]: inactive
outcome [3]: inactive
outcome [4]: inactive

C=C(C)C(=O)OCCC(F)(F)C(F)(F)C(F)(F)C(F)(F)C(F)(C(F)(F)F)C(F)(F)F
outcome [1]: inactive
outcome [2]: inactive
outcome [3]: inactive

OCC(F)(F)C(F)(F)C(F)(F)F
outcome [1]: inactive
outcome [2]: inactive
outcome [3]: inactive
outcome [4]: inactive

O=C(O)C(F)(OC(F)(F)C(F)(OC(F)(F)C(F)(F)C(F)(F)F)C(F)(F)F)C(F)(F)F (stereo unspecified)
outcome [1]: inactive
outcome [2]: inactive
outcome [3]: inactive

FC(F)(F)C(F)(F)C(F)(F)CI
outcome [1]: inactive
outcome [2]: inactive
outcome [3]: inactive
outcome [4]: inactive

O=C(O)C(F)(F)C(F)(F)C(F)(F)C(F)(F)C(F)(F)C(F)(F)C(F)(F)C(F)(F)Cl
AC50 [1]: 43.5 µM (active) and 23.5 µM (active)
AC50 [2]: 19.3 µM (active)
AC50 [3]: 17.6 µM (active) and 18.3 µM (active)
outcome [4]: inactive

O=C(O)C(F)(F)C(F)(F)C(F)(F)F
outcome [1]: inactive
outcome [2]: inactive
outcome [3]: inactive
outcome [4]: inactive

C=C(C)C(=O)OCC(F)(F)C(F)(F)C(F)(F)F
outcome [1]: inactive
outcome [2]: inactive
outcome [3]: inactive
outcome [4]: inactive
